Active and inactive are the calls of the source. The rule behind the calls is not given here.

For the assay, the system named is Aerobactin synthetase IucA (Klebsiella pneumoniae hvKP1). Nature of the assay: IucA enzyme inhibition, primary screen, biochemical, Spectrum library (AID 1346200).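 Note: 100% = wells without compound and 0% = wells lacking enzyme.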 The following applies: malachite green pyrophosphate, A620, at 8 µM, active compounds read low.
In the case of `Nc1ccn(C2O[C@H](CO)[C@@H](O)[C@@H]2O)c(=O)n1` (stereo partly specified), the activity remaining was 93.2% (inactive).

On to `CC(C)NCC(O)COc1cccc2ccccc12` (stereo unspecified), for which the activity remaining is 105% (inactive).

As to `CC1(C)S[C@@H]2[C@H](NC(=O)[C@@H](N)c3ccc(O)cc3)C(=O)N2[C@H]1C(=O)O`, the activity remaining is 99.8% (inactive).

Turning to `CO[C@H]1O[C@H](CO)C(O[C@@H]2OC(C(=O)O)[C@@H](O[C@H]3O[C@H](COS(=O)(=O)O)C(O[C@@H]4OC(C(=O)O)[C@@H](O[C@H]5O[C@H](CO)C(O[C@@H]6OC(C(=O)O)[C@@H](O[C@H]7O[C@H](COS(=O)(=O)O)C(O[C@@H]8OC(C(=O)O)=C[C@H](O)C8OS(=O)(=O)O)[C@H](O)[C@H]7NC(C)=O)[C@H](O)[C@H]6O)[C@H](O)[C@H]5NC(C)=O)[C@H](O)[C@H]4O)[C@H](O)[C@H]3NC(C)=O)[C@H](O)[C@H]2O)[C@H](O)[C@H]1NC(C)=O` (stereo partly specified), the activity remaining was 92.9% (inactive).

For the compound `CC(=O)OC/C=C(\C)CC/C=C(\C)CC/C=C(\C)CC/C=C(\C)CC/C=C(\C)CC/C=C(\C)CC/C=C(\C)CC/C=C(\C)CCC=C(C)C`, the activity remaining was 120% (inactive).

Take `NC(Cc1c[nH]c2ccccc12)C(=O)O` (stereo unspecified): the activity remaining is 107% (inactive).

For `COc1cc2c(cc1OC)C1Cc3ccc(OC)c(OC)c3CN1CC2` (stereo unspecified), the activity remaining is 118% (inactive).

Turning to `Cc1c(N(C)CS(=O)(=O)O)c(=O)n(-c2ccccc2)n1C`, the activity remaining is 97.1% (inactive).

As for `CN(C)CC/C=C1/c2ccccc2COc2ccccc21`, the activity remaining is 99.3% (inactive).

Take `CC(Cc1ccc(O)c(O)c1)(NN)C(=O)O` (stereo unspecified): the activity remaining was 111% (inactive).

On to `CC(=O)[C@H]1CCC2C3C[C@H](C)C4=CC(=O)CC[C@]4(C)C3[C@@H](O)C[C@@]21C` (stereo partly specified), for which the activity remaining is 101% (inactive).

`CC1(C)C(=O)C=C[C@@]2(C)C1CC(=O)[C@@]1(C)C3=CC(=O)O[C@@H](c4ccoc4)[C@]3(C)CCC12` (stereo partly specified): the activity remaining was 107% (inactive).

As to `COc1cc(OC)c2c(=O)c(-c3ccccc3)coc2c1`, the activity remaining is 110% (inactive).

`O=C1CN(/N=C/c2ccc([N+](=O)[O-])o2)C(=O)N1`: the activity remaining is 78.3% (inactive).

Regarding `C=CCCCCCCCCCCCC(O)CC(O)CO` (stereo unspecified) (tested in a mixture with another compound), the activity remaining was 85.4% (inactive).

For `CC(=O)O[C@@H]1CC[C@@]2(C)C(CC[C@]3(C)C2CC=C2C4CC(C)(C)CC[C@]4(C(=O)O)CC[C@]23C)C1(C)C` (stereo partly specified), the activity remaining is 96.2% (inactive).

In the case of `Cc1cc(C(C)(C)CC(C)(C)C)ccc1OCCOCC[N+](C)(C)Cc1ccccc1`, the activity remaining was 118% (inactive).

As for `CC(=O)O[C@H]1CC[C@@]2(C)C(=CCC3C2CC[C@@]2(C)C3CC[C@@H]2C(C)CCCC(C)C)C1` (stereo partly specified), the activity remaining was 124% (inactive).

`CO[C@H]1/C=C/O[C@@]2(C)Oc3c(C)c(O)c4c(O)c(c5c(nc6cc(C)ccn65)c4c3C2=O)NC(=O)/C(C)=C\C=C\[C@H](C)[C@H](O)[C@@H](C)C(O)[C@@H](C)[C@H](OC(C)=O)[C@@H]1C` (stereo partly specified): the activity remaining was 110% (inactive).

`CCN1CCCC(OC(=O)C(c2ccccc2)c2ccccc2)C1` (stereo unspecified): the activity remaining is 110% (inactive).

As for `CN1CCOC(c2ccccc2)c2ccccc2C1` (stereo unspecified), the activity remaining was 110% (inactive).

For `C=C(CC)C(=O)c1ccc(OCC(=O)O)c(Cl)c1Cl`, the activity remaining was 100% (inactive).

As for `Nc1nc(/C(=C/CC(=O)O)C(=O)N[C@@H]2C(=O)N3C(C(=O)O)=CCS[C@H]23)cs1`, the activity remaining was 117% (inactive).

Consider `O=c1c2ccccc2oc2ccc(O)cc12`, for which the activity remaining was 122% (inactive).

For the compound `S=c1[nH]c2ccccc2s1`, the activity remaining is 99.3% (inactive).

As to `CCCCC(=O)O[C@]1(C(=O)CO)CCC2C3CCC4=CC(=O)CC[C@]4(C)C3[C@@H](O)C[C@@]21C` (stereo partly specified), the activity remaining is 111% (inactive).

Take `O=C(/C=C/c1ccccc1)O[C@H]1C[C@@H](O)[C@]2(O)C=CO[C@@H](O[C@@H]3O[C@H](CO)[C@@H](O)[C@H](O)[C@H]3O)[C@H]12`: the activity remaining was 108% (inactive).

Regarding `NS(=O)(=O)c1cc2c(cc1Cl)NC(C(Cl)Cl)NS2(=O)=O` (stereo unspecified), the activity remaining was 108% (inactive).

As to `Cc1cc2nc3c(=O)[nH]c(=O)nc-3n(CC(O)C(O)C(O)CO)c2cc1C` (stereo unspecified), the activity remaining was 106% (inactive).

With `CCC1OC(=O)[C@H](C)C(=O)[C@H](C)[C@@H](OC2O[C@H](C)C[C@H](N(C)C)[C@H]2O)[C@](C)(OC)C[C@@H](C)C(=O)[C@H](C)[C@H]2N(CCCCn3cnc(-c4cccnc4)c3)C(=O)OC12C` (stereo partly specified), the activity remaining is 121% (inactive).

On to `CC(=O)O[C@@H]1C=C[C@@]2(C)C(C[C@@H](OC(C)=O)[C@@]3(C)C4=CC(=O)O[C@@H](c5ccoc5)[C@]4(C)CCC23)C1(C)C` (stereo partly specified), for which the activity remaining was 82.6% (inactive).

Source of the values: PubChem BioAssay.
